For 108 compounds, outcome results are on record in PubChem BioAssay AID1117359 (Southern Research Institute, 2015).

Out of some 1,500 compounds screened, about 460 (31%) were called active.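 The calls were made as follows: active = viability at or below 80% at any tested concentration, marking the compound as toxic; inactive = the rest.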 Not all results are given here. Entries that show only a call come without a potency. Potency and affinity values are given separately.

This assay can be described thus: THP-1 cell cytotoxicity, dose response, cytotoxicity control for Vif-APOBEC3G degradation inhibitor project, THP-1 cells (AID 1117359). Particulars: THP-1 viability, CellTiter-Glo luminescence, 72 h; series mostly up to 40 µM. (In general: In ATP-based viability assays light output follows the ATP content of the culture.)
As to `Cc1ccc(S(=O)(=O)Cn2nnnc2C(CC(C)C)N2CCN(C)CC2)cc1` (stereo not drawn), the outcome was inactive. On to `Cc1cc(C)cc(NCCC#N)c1`, for which the outcome was inactive. In the case of `CCOC(=O)C1=C(O)/C(=C\c2ccc(CNC(=O)C(=O)Nc3ccccc3)o2)N=C1C` it was “inactive”; in that of `CCCOC(=O)Nc1sc2c(c1C(=O)OCC)CCC2`, “inactive”.

On to `Cc1c(C(=O)O)cccc1-n1c(C)cc(/C=N/Nc2ccc([N+](=O)[O-])cn2)c1C`, for which the result was inactive.

Turning to `CC(NC(=O)Nc1ccc(O)cc1)(C(F)(F)F)C(F)(F)F`, the call was inactive. Regarding `CCOC(=O)CSc1nncc2ccc(OC)c(OC)c12`, the compound was called inactive. In the case of `N#Cc1c(-c2ccccc2)nc2n1CCS2` it was “inactive”; in that of `Nc1ccc(-c2nc3cc(N)ccc3n2CCO)cc1`, “inactive”.

Consider `CC(=O)Nc1ccc(C(=O)Nc2cccc(-c3cnc4ccccc4n3)c2)cc1`, for which the result was inactive. In the case of `CC1=CC(C)(C)n2c(O)c(N=NC(N)=S)c3c(C)c(C)cc1c32` it was “inactive”; in that of `COC(=O)CCC(=O)OC1(C)C(=O)C2=CN(CCCOC(C)C)C(c3ccc(OC)cc3)=CC2=C(Br)C1=O` (stereo not drawn), “inactive”; in that of `O=C(O)C1Nc2ccc(Br)cc2C2C=CCC12` (stereo not drawn), “inactive”. As to `C/C(=N\Nc1ccc2nncn2n1)c1ccc(Br)s1`, the result was inactive. In the case of `CC(=O)Nc1ccc(/C=N/Nc2ccc(C(=O)c3c(C)cc4ccccn34)cc2[N+](=O)[O-])cc1` it was “inactive”. `O=C1CC(Nc2ccc(N3CCOCC3)cc2)C(=O)N1c1cccc(C(F)(F)F)c1` (stereo not drawn): the outcome was inactive.

Turning to `O=C(O)c1ccc(-n2cccc2/C=N\NC(=O)c2cc3cc(Br)ccc3o2)cc1`, the call was inactive. In the case of `CCOC(=O)C1CCN(C(=O)Nc2ccc3nc(-c4ccco4)c(-c4ccco4)nc3c2)CC1` it was “inactive”; in that of `O=C(O)Cn1c(=O)c2c(c3ccccc31)CCC2`, “inactive”. In the case of `O=C(O)c1cccc(-n2cccc2/C=C/[N+](=O)[O-])c1` it was “inactive”; in that of `Cc1cccc(NC(=S)NC(=O)/C=C/c2ccco2)c1`, “inactive”; in that of `CC(=O)c1ccc(S(=O)(=O)Nc2cccc(-c3ccc(N4CCOCC4)nn3)c2)cc1`, “inactive”. As for `CCCCOC(=O)CCCN1C(=O)/C(=C2\SC(=S)N(CCCC(=O)OCCCC)C2=O)SC1=S`, the call was inactive. In the case of `Nc1ncnc2c1cnn2C1CCCCC1` it was “inactive”; in that of `Cc1ccc(Nc2ccc(N)cc2S(=O)(=O)O)cc1`, “inactive”; in that of `CCOCCCNC(=O)C1CCN(S(=O)(=O)CC)CC1`, “inactive”. In the case of `CCOC(=O)N1CCC(NC(=O)c2ccc(OC)c(CN3CC(=O)N4CCCC4C3=O)c2)CC1` (stereo not drawn) it was “inactive”; in that of `C=CCN1C(=O)/C(=C\c2ccco2)C(C(=O)OC)=C1C`, “inactive”.

Regarding `O=C(O)c1ccc(S(=O)(=O)c2ccc([N+](=O)[O-])cc2[N+](=O)[O-])cc1`, the compound was classed as inactive. In the case of `O=[N+]([O-])c1ccccc1S(=O)(=O)NC1CCCC1` it was “inactive”; in that of `CCNC(=O)C1CC(=O)N(Cc2ccc(F)cc2)C(=Nc2ccc(OC)cc2)S1` (stereo not drawn), “inactive”; in that of `CCOC(=O)C1CC(CN2C(=O)c3ccccc3C2=O)OC1=O` (stereo not drawn), “inactive”. In the case of `CC1CCCCC1NC(=S)Nc1cccc(S(=O)(=O)N(C)C)c1` (stereo not drawn) it was “inactive”; in that of `O=C1N(Cc2cccnc2)C[C@@H]2C[C@@H](c3ccc4nsnc4c3)N3CCC[C@@]123`, “inactive”.

Regarding `Cc1cc(NC(=O)Cc2cccs2)no1`, the call was inactive. In the case of `CN1CCN(NC(=O)c2ccc(S(=O)(=O)N3CC4(C)CC3CC(C)(C)C4)cc2)CC1` (stereo not drawn) it was “inactive”; in that of `CCC(C)n1c(-c2cccc(S(=O)(=O)N3CCOCC3)c2)n[nH]c1=S` (stereo not drawn), “inactive”. With `Cc1cc(NC(=O)Cn2cnc3c(nnn3-c3cccc(F)c3)c2=O)no1`, the result was inactive.

Regarding `COc1ccccc1NS(=O)(=O)c1cc(C(=O)NCCN2CCOCC2)ccc1Cl`, the call was inactive.

With `Oc1c(CN2CCOCC2)cc(CN2CCOCC2)c(O)c1O`, the outcome was inactive. With `CCOc1ccc(-n2c(SCC(N)=O)nnc2-c2cccnc2)cc1`, the result was inactive. Regarding `CN(Cc1cccs1)C(=O)Cn1cnc2ccccc2c1=O`, the outcome was inactive. Consider `O=C(NCCc1ccccc1)c1ccc2nc(-c3ccco3)c(-c3ccco3)nc2c1`, for which the outcome was inactive.

Take `O=C1CC(NCc2ccco2)C(=O)N1CCc1ccccc1` (stereo not drawn): the outcome was inactive. Take `Cc1c(F)cccc1NC(=O)CCCCCC1NC(=O)NC1C` (stereo not drawn): the call was inactive. In the case of `CCN1C[C@@H]2[C@@H]3C(=O)N(Cc4ccccc4)C(=O)[C@@H]3[C@](C)(C(=O)OC)N2C1=NC1CCCCC1` it was “inactive”; in that of `CO[C@H]1C=CO[C@@]2(C)Oc3c(C)c(O)c4c(O)c(c(C=NN5CCN(C)CC5)c(O)c4c3C2=O)NC(=O)C(C)=CC=C[C@H](C)[C@H](O)[C@@H](C)[C@@H](O)[C@@H](C)[C@H](OC(C)=O)[C@@H]1C`, “inactive”. In the case of `CSc1ccc(CN(C)CC(=O)NC(=O)NCCC2=CCCCC2)cc1` it was “inactive”. In the case of `CC1(OC(=O)C2CCCC2)C(=O)C=C2C=C(c3ccsc3)OC=C2C1=O` (stereo not drawn) it was “inactive”; in that of `CC1(CCl)N([O-])C2=C(CCCC2)[N+]1=O` (stereo not drawn), “inactive”; in that of `O=C(NN=C1CCCCCC1)c1cccnc1`, “inactive”. `O=C(N/N=C/c1cccnc1)c1cc(O)c(O)c(O)c1`: the outcome was inactive. In the case of `Cc1cc(C)n(CC(=O)NNC(=O)c2ccc(NC(=O)CC#N)cc2)n1` it was “inactive”; in that of `CN(C)c1ccc(N/C=C/C(=O)c2ccco2)cc1`, “inactive”; in that of `Nc1cc(N)nc(SCc2cc([N+](=O)[O-])cc3c2OCOC3)n1`, “inactive”.

On to `Cc1ccc(N/N=C/c2c(C)c(C#N)c(=O)n(C)c2O)cc1C`, for which the call was inactive. In the case of `Cn1ccnc1Sc1ccc(/C=N/NC(=O)c2ccccc2O)cc1[N+](=O)[O-]` it was “inactive”; in that of `O=S(=O)(c1ccc(NC(=S)N/N=C/c2ccc(O)c(O)c2)cc1)N1CCOCC1`, “inactive”. In the case of `O=C1C(=Cc2ccco2)CCCC1=Cc1ccco1` it was “inactive”. Take `O=C(COC(=O)COc1ccc(Cl)cc1Cl)NC1CCCCCC1`: the compound was called inactive. In the case of `CN1CCN(C(=O)/C(=C/c2ccc(F)cc2)NC(=O)c2ccccc2)CC1` it was “inactive”; in that of `O=C(Cc1c(F)cccc1Cl)NNC(=O)c1ccccc1Cl`, “inactive”; in that of `COc1ccc2nc(-c3ccccc3)cc(C(=O)OCC(=O)N3CC(C)OC(C)C3)c2c1` (stereo not drawn), “inactive”. In the case of `O=C(c1coc(=O)c(Br)c1)N1CCCc2ccccc21` it was “inactive”; in that of `CCCCN(C(=O)c1ccccc1OCc1ccc(F)cc1)c1c(N)n(CC(C)C)c(=O)[nH]c1=O`, “inactive”. In the case of `COc1ccc(S(N)(=O)=O)cc1C(=O)OCC(=O)NC(C)(C#N)C1CC1` (stereo not drawn) it was “inactive”; in that of `CCc1ccc(N2C(=O)Cc3c2nc(N)c(C#N)c3N)cc1`, “inactive”; in that of `COC(=O)c1ccccc1NC(=O)c1noc2c1CCC2`, “inactive”.

Consider `O=C(CN1CCN(S(=O)(=O)c2ccc(F)cc2)CC1)c1ccc(O)c(O)c1`, for which the call was inactive. In the case of `CC(C)(C)c1ccc(S(=O)(=O)N2CCCCC2)cc1` it was “inactive”; in that of `O=C(CCS(=O)(=O)c1ccc(Br)cc1)N1CCN(c2ccc(F)cc2)CC1`, “inactive”.

On to `CC(=O)Nc1ccc(NC(=O)C(C)OC(=O)CC23CC4CC(CC(Br)(C4)C2)C3)cc1` (stereo not drawn), for which the compound was called inactive.

With `CC(=O)OC1OCCOC1NC(=S)Nc1ccc(C)cc1` (stereo not drawn), the compound was called inactive. Take `CC(C)(C)NCCCCOc1ccc(F)cc1`: the call was inactive. In the case of `COC/C=C/C1=CC2=CC(=O)C(C)(OC(=O)c3ccco3)C(=O)C2=CO1` (stereo not drawn) it was “inactive”; in that of `O=C(c1cc2ccccc2o1)N1CC=C(c2ccccc2)CC1`, “inactive”. In the case of `COc1ccc2nc(NNC(=O)c3cc(=O)c4ccccc4o3)sc2c1` it was “inactive”; in that of `O=c1c(N=Nc2ccc(O)cc2)c(-c2ccccc2)[nH]n1-c1ccc([N+](=O)[O-])cc1`, “inactive”. As to `CC1(OC(=O)CCc2ccccc2)C(=O)C=C2C=C(c3ccsc3)OC=C2C1=O` (stereo not drawn), the compound was called inactive. In the case of `CCOC(=O)C1(Cc2ccc(OC)cc2)CCN(C(=O)Cc2cccnc2)CC1` it was “inactive”. As to `CCOc1ccc(-n2c(SCC(=O)Nc3cc(C)on3)nnc2-c2c[nH]c3ccccc23)cc1`, the result was inactive. In the case of `O=C(CC(=O)NN=Cc1ccc2c(c1)CCC2)NN=Cc1ccc2c(c1)CCC2` it was “inactive”; in that of `COc1cc2ccccc2nn1`, “inactive”. Consider `C/C(=N\NC(=O)c1ccc(NS(=O)(=O)c2cccs2)cc1)c1ccccc1`, for which the compound was called inactive. In the case of `CCN1CCN(C(=O)C2COc3ccccc3O2)CC1` (stereo not drawn) it was “inactive”; in that of `O=C(COC(=O)c1ccc(NS(=O)(=O)c2cccs2)cc1)NCc1ccco1`, “inactive”.

`O=C(O)CCc1ccc(-c2cccs2)n1-c1ccc(C(=O)O)cc1`: the outcome was inactive. For `O=C(c1ccc(=O)oc1)N1CCCc2ccccc21`, the call was inactive.

`O=C(Cc1ccccn1)c1ccncc1`: the compound was classed as inactive. In the case of `Cc1cc(O)ccc1-c1cnc2ccccc2n1` it was “inactive”; in that of `Cc1cc(/C=C2\SC(=S)NC2=O)c(C)n1-c1ccc(O)cc1`, “inactive”.

Take `O=C(NCC1CCCO1)c1cc2ccccc2oc1=O` (stereo not drawn): the outcome was inactive. In the case of `NS(=O)(=O)c1ccc(CCNC(=O)CCS(=O)(=O)c2ccc(Br)cc2)cc1` it was “inactive”; in that of `CC(OC(=O)/C=C/c1ccco1)C(=O)NC1CCCCC1` (stereo not drawn), “inactive”; in that of `CC(=O)Nc1ccc(NC(=O)C(C)OC(=O)CCc2c[nH]c3ccccc23)cc1` (stereo not drawn), “inactive”.

Take `O=c1ccc2c(-c3ccccc3S(=O)(=O)O)c3ccc(O)c(O)c3oc-2c1O`: the outcome was inactive. In the case of `CCOc1ccccc1C(O)C1=CC(=O)c2ccccc2C1=O` (stereo not drawn), the compound was called inactive. In the case of `CCOc1cccc(C(=O)Nc2ccccc2OC(F)F)c1` it was “inactive”.

Consider `CC(=O)Nc1nnc(SCC(=O)N2CCCc3ccccc32)s1`, for which the call was inactive.

Consider `O=C(Nc1ccc(F)c(Cl)c1)c1cccnc1`, for which the compound was called inactive.

On to `Clc1ccc2c(c1)nc1n2CCCC1`, for which the result was inactive. In the case of `FC(F)Oc1ccccc1NC(=S)Nc1cccnc1` it was “inactive”; in that of `CN(C)c1nc(N)nc(CSc2nc3c(c(=O)n(C)c(=O)n3C)n2Cc2ccccc2F)n1`, “inactive”; in that of `CCS(=O)(=O)c1ccc2oc(Nc3cccc(OC)c3)nc2c1`, “inactive”.

Turning to `CC1CCN(S(=O)(=O)c2ccc(C(=O)NCc3ccc4c(c3)OCO4)cc2)CC1`, the call was inactive. In the case of `CC(C)(C)c1nnc(NC(=O)c2ccc(Cl)nc2)s1` it was “inactive”. In the case of `Cc1cccc(N/N=C/c2ccc(O)c(O)c2O)c1` it was “inactive”.

For the compound `CCn1c(C)nc2cc(C(=O)N/N=C/c3ccc(O)c(O)c3O)ccc21`, the call was inactive.
